# PubChem BioAssay (NCI)
# This is part of a sample that, as a whole, favours compounds with a hit. Of some 83,000 tested, about 20% had one in any assay.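 Cells were grown in 96-well plates and exposed to the test compound at a single concentration for 48 hours; results are reported as percent growth, with values below 10 considered active.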 A number with no mark means an inactive call. Calls of active or inactive are those of the source.
# Tested on: HL-60(TB) leukemia
# Assay: NCI-60 one-dose screen, 48 h (100 = growth as untreated, 0 = no growth, -100 = all killed)
# Conditions: 10 µM unless noted
# Description: Growth inhibition of the HL-60(TB) human tumor cell line is measured as a screen for anti-cancer activity. Cells are grown in 96 well plates and exposed to the test compound for 48 hours. Compounds are tested at a single concentration, which is 10^-5 M for most compounds. The reported endpoint is percent growth (GI% or GIPRCNT), where numbers from 0 - 100% represent growth inhibition, and numbers from -100% - 0 represent cell death. For example, a value of 40 represents 60% growth inhibition. A value of 0 means no net growth occurred over the course of the experiment. A value of -40 indicates 40% of cells at the beginning of the experiment died by the end of the experiment. A value of -100 means all cells are dead at the end of the experiment.
# NCI-60 Human Tumor Cell Lines Screen was performed using the standard one-dose NCI protocol, which is described in more detail at https://dtp.cancer.gov/discovery_development/nci-60/default.htm.
# Compounds with GIPRCNT values below 10 were considered active. Activity score was based on GIPRCNT using the following formula: […]
# Score is 0 for GIPRCNT values of 100 or above, 50 for GIPRCNT values of 0, and 100 for GIPRCNT values of -100.
row,Compound,growth
1,CCOP(=O)(OCC)O[C@H]1CC[C@]2(C)[C@H]3CC[C@@H]4[C@@H]([C@](C)(O)CCC=C(C)C)CC[C@@]4(C)[C@]3(C)CC[C@H]2C1(C)C,0.463% (active)
2,COc1ccc(CCN2C(=O)/C(=C/c3csc(C#N)n3)SC2=S)cc1OC,-18% (active)
3,COc1ccc(C2N(c3ccc(Br)cc3)N=C(C(C)=O)N2[C@H]2[C@H](OC(C)=O)O[C@H](COC(C)=O)[C@@H](OC(C)=O)[C@@H]2OC(C)=O)cc1 (stereo not given in full),23.7%
4,COc1cccc(NC(=O)c2ccc(NC(=O)CCl)s2)c1,-28.2% (active)
5,CN1C(=O)C(O)(CC(=O)c2cc3ccccc3oc2=O)c2ccccc21 (stereo not given),84.4%
6,O=C(c1ccc(OCCN2CCOCC2)cc1)C1[C@H](c2ccc(Cl)cc2)[C@@H](c2ccccc2)NC12C(=O)Nc1ccc(Cl)cc12 (stereo not given in full),-12.7% (active)
7,COc1ccc(-c2nc(-c3ccccc3)c(-c3ccccc3)n2-c2ccc(S(=O)(=O)Nc3ncccn3)cc2)cc1OC,89%
8,Cc1nc(Nc2ccccn2)sc1C(=O)CC(SCC(=O)Nc1ccc(Cl)cc1)c1ccccc1F (stereo not given),14%
9,Cc1ccccc1[C@H]1C(C(=O)c2ccc(Cl)cc2)C2(N[C@@H]1c1ccccc1)C(=O)Nc1ccc(Cl)cc12 (stereo not given in full),-32.2% (active)
10,COc1ccc(-c2cc(-c3cc(C(C)C)c(O)cc3C)nn2-c2ccc(S(N)(=O)=O)cc2)cc1,9.51% (active)
11,O=C(CSc1nc2ccccc2c(=O)n1-c1ccc(Cl)cc1)Nc1ccc(-c2nc3ccccc3[nH]2)cc1,44.4%
12,O=C1Nc2ccc(F)cc2/C1=C/C(=O)c1cc2ccccc2oc1=O,85.6%
13,CN1C(=O)/C(=C/c2ccc3ncsc3c2)NC1=NC12CC3CC(CC(O)(C3)C1)C2,-16.6% (active)
14,C/C(=C\CC/C=C(\C)CC/C=C(\C)CC[C@@H](O)C(C)(C)O)CC/C=C(\C)CC[C@@H](O)C(C)(C)O,-49.3% (active)
15,Cc1ccc(-c2ccc(SCC(=O)Nc3ccc(Cl)c(C(F)(F)F)c3)nn2)cc1,-22.3% (active)
16,CCCCCCCCc1ccc(S(=O)(=O)Nc2ccc(CC)cc2C(=O)O)cc1,120%
17,FC(F)(F)CN1CCN(CCn2c(C(F)(F)F)cc3c(Cl)ncnc32)CC1,-65.2% (active)
18,Cn1cc(-c2cc3nc(-c4c[nH]c5ccc(Cl)cc45)cc(N)n3n2)c2ccccc21,-34.2% (active)
19,Cc1cc(=O)oc2cc(OCCOc3ccc(/C=C/C(=O)Nc4ccccc4N)cc3)ccc12,0.0457% (active)
20,COc1cc(-c2nc3cc(Cl)c(Cl)cc3[nH]2)ccc1OCc1nnc(-c2ccc(Br)cc2)o1,-62% (active)

row,Compound,growth
1,CCC(C)(C)c1ccc(OCCCCN2CCN(c3ccncc3)CC2)cc1,-57.7% (active)
2,CC1=C2C(=C[C@@](C)(COCOCCCl)[C@@H]2O)C(=O)[C@](C)(O)C12CC2,-31.8% (active)
3,COc1ccc(Cn2cc(C#N)c(N)c2C(C)=O)c(OC)c1,99%
4,COc1cc2oc(-c3cccc(C(=O)Nc4ccc(Cl)cc4)c3)cc(=O)c2c(OCC(=O)N[C@@H](Cc2ccccc2)C(=O)O)c1OC,115%
5,COc1ccc2ccccc2c1/C=C1\SC(=Nc2ccc(O)cc2)NC1=O,-29.9% (active)
6,O=C(Nc1ccc(OCc2ccc(Cl)cc2)cc1)Nc1ccc(Cl)c(C(F)(F)F)c1,0.65% (active)
7,CCCn1c(=O)c2[nH]c(-c3ccc(OCc4nc5ccc(F)cc5[nH]4)cc3)nc2n(CCC)c1=O,38.2%
8,CC(C)(C)C(=O)C1CC(C#N)=C2C=Cc3c(ccc4ccccc34)N21 (stereo not given),108%
9,COc1ccc2[nH]cc(-c3cc4nc(-c5cn(C)c6ncccc56)cc(N)n4n3)c2c1,-35.4% (active)
10,Cc1cc2nc3c4ccccc4n(CC4=NCCN4)c3nc2cc1C,-55.6% (active)
11,COc1ccc(/C=C/C(=O)c2ccc(S(=O)(=O)NCCNc3nc(N(C)C)nc(N4CCOCC4)n3)cc2)cc1,67.1%
12,NS(=O)(=O)c1ccc(NNC(=O)CCC(=O)c2ccccc2)cc1,75.3%
13,O=C(N/N=C/c1c[nH]c2ccccc12)Nc1ccccc1Cl,0.912% (active)
14,Cc1ccc(NCC(=O)Cn2cc(COc3ccc(C=Nc4cnc5ccccc5c4)cc3)nn2)cc1,101%
15,CC(C)(C)OC(=O)N1CCC2(CC1)Oc1ccccc1[C@H]1CC(c3ccc(Br)cc3)=NN12,64.1%
16,COc1sc(/C=N/NC(=O)c2[nH]c3ccc(Br)cc3c2-c2ccccc2)cc1Br,-37.7% (active)
17,Oc1ccc(F)c(Nc2nc(SCCN3CCOCC3)nc3c2cnn3CC(Cl)c2ccc(Br)cc2)c1 (stereo not given),2.22% (active)
18,O=c1[nH]c2ccc(Cl)cc2cc1CSc1nccc(-c2ccc(Cl)cc2)n1,102%
19,O=C(CSc1nnc(-c2ccc3nc(-c4ccccc4)[nH]c3c2)o1)Nc1ccc(Cl)cc1,46.7%
20,O=C1NC(=NC23CC4CC(CC(C4)C2)C3)N/C1=C\c1ccc2ncoc2c1,-8.15% (active)
